# Pf growth 48h: inhibits P. falciparum growth in the first generation, 48 h; AID 504832; P. falciparum luciferase growth in erythrocytes, 48 h; 310,000 compounds, 5.9% hits; Potency, µM (series often up to 28.7 µM), most hits filed as inhibitors
#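 Growth was read as firefly luciferase luminescence after a 48 h, 37 C, 5% CO2 exposure of compounds to reporter-bearing P. falciparum cultures (0.1% parasitemia, 2% hematocrit final) in Albumax-supplemented RPMI 1640.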
# Pf growth 96h: P. falciparum growth inhibition at 96 hour, primary screen for plastid delayed-death inhibitors; 320,000 compounds, 6.9% hits; P. falciparum luciferase reporter growth, 96 h; AID 504834; Potency, µM (doses to about 28.7 µM), hits mostly inhibitors
#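 Two-generation exposure (96 h) targets delayed-death phenotype. Reporter parasites carrying integrated firefly luciferase, in red cells at 2% hematocrit and 0.05% parasitemia final, kept at 37 C, 5% CO2; luminescence loss indicates inhibition.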
# CHX counter: counter-screen for Shiga toxin inhibitors: cycloheximide protein synthesis inhibition | cell reporter, cycloheximide protein synthesis inhibition counterscreen | max response, % | 300,000 compounds, 12% hits | AID 2314; in the data active = max response mostly above about 13%, no sharp cut-off; inactive = mostly below about 14%; note: read at 38.3 µM for the half of the compounds with a filed dose
# HCMV antiviral: human cytomegalovirus inhibition | 410,000 compounds, 4.5% hits | HFF cells, HCMV-luciferase reporter, 72 h; active compounds read low | activity change, negative = inhibition, % at 57.5 µM; in the data active = activity change below about -60%; inconclusive = no clear call, values can overlap the other calls; inactive = above about -39%
#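 Two compound doses tested in HFFs infected with HCMV-luciferase, MOI 1 PFU/cell, 72 h at 37C. Lysate luminescence read with OneGlo; data normalized against buffer-only and 10uM Salinomycin inhibitor controls.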
# Shiga inhibitor: Shiga toxin inhibition. Vero cells, Shiga toxin protein synthesis inhibition reporter. inhibition, % at 38.7 µM. 290,000 compounds, 9.2% hits; in the data active = inhibition mostly above about 28%, no sharp cut-off; inactive = mostly below about 43%
# Hits are given with their value; - = inactive; ? = inconclusive; . = no result shown; + = active, no number. An excerpt weighted towards active compounds, which were near 20% of everything screened. Unless noted, calls come from the whole dose curve; as a rule, active = well fitted inhibition curve with a large enough effect; inconclusive = small, poorly fitted or top-dose-only effect, or another doubt; inactive = no such curve, though single readings can be large or run the other way.
SMILES,Pf growth 48h,Pf growth 96h,CHX counter,HCMV antiviral,Shiga inhibitor
CCC(=O)c1ccc2ncccc2c1,-,-,21,?,44
Cc1ccc(OCc2nc(-c3ccc(Cl)cc3)n[nH]2)cc1,-,-,20.3,-,63.4
Cc1ccc[n+](CC2OCc3ccccc3CO2)c1,?,?,-,-,-
COc1ccc(NC(=O)c2oc3ccc(S(=O)(=O)N(C)C4CCCCC4)cc3c2C)cc1Cl,.,.,.,-77.4,.
COC(C[C@@H]1O[C@@H]1[C@@H](O)COCc1ccccc1)OC,-,-,-,-,-
COc1ccc(C(C)=O)cc1CSc1nnc(Nc2ccccc2C)s1,?,4.15µM,-,-61.7,-
CSc1ccc(CCNC(=O)c2cc3n(n2)CCCN(Cc2ccc(C)cc2)C3=O)cc1,.,.,.,-,.
Nc1cc(=O)[nH]c2nnc(SCC(=O)Nc3cccc4ccccc34)n12,-,7.4µM,-,-,-
CC(/C=C/c1ccccc1)=N\NC(=O)c1ccc(Br)cc1,?,-,-,-,-
Oc1c(N=Nc2ccccc2)sc2ccccc12,-,-,40,-,61
CSc1ccccc1OCc1cc(C(=O)N2CCSCC2)no1,-,-,61,?,99
COc1ccc(C2=N[C@H](c3ccccc3)CO2)cc1,.,.,-,.,+
COc1cc(OC)cc(-c2c(-c3ccc(F)cc3)c3cc(-c4cnc(OC)nc4)ccc3n2C)c1,4.1µM,4.7µM,.,-,.
CCN(CC)CCNC(=O)c1cn(CC)c2cc(N3CCN(C(=O)c4ccco4)CC3)c(F)cc2c1=O,-,-,-,-,-
CC(C)Oc1cccc(C(=O)Nc2nnc([C@H]3C[C@H](O)[C@@H](CO)O3)s2)c1,.,.,.,-,.
Cc1c(C(=O)O)c(-c2ccccc2)nn1-c1ccccc1,-,2.94µM,-,-,-
CCOC(=O)C1(Cc2cccc(Cl)c2)CCCN(C(=O)c2c(CC)noc2C)C1 (stereo unspecified),?,?,41.3,-,24.4
Cc1ccc2oc(-c3cc(NC(=O)c4cccs4)cc(C)c3O)nc2c1,.,.,.,-,.
CCCn1ncc2c(Nc3ccc(C)c(C)c3)ncnc21,-,-,46.9,-,109.5
Cc1ccc(CNC(=O)C2CCN(S(=O)(=O)N3CCOCC3)CC2)cc1,-,?,-,-,-
CCOC(=O)C1(CCOc2ccccc2)CCN(Cc2ccc(OCC)c(CO)c2)CC1,.,.,.,-,.
CCOC(=O)C1(C)CCN1C(=O)c1cc(F)cc(F)c1 (stereo unspecified),.,.,.,-,.
C/C(=N\NC(=O)c1ccccc1O)c1ccc(Br)s1,13.1µM,-,64.3,-,53.7
O=C(NC(=S)Nc1ccc(NC(=O)c2cccs2)cc1)c1ccco1,1.7µM,?,-,-,-
Cc1cc2ncc(-c3ccccc3)nc2cc1C,-,-,39,-,106
SMILES,Pf growth 48h,Pf growth 96h,CHX counter,HCMV antiviral,Shiga inhibitor
O=C(NCCS(=O)(=O)N1CCN(c2ccc(F)cc2)CC1)c1ccco1,-,-,.,-,.
Clc1ccccc1C1CC(c2ccccc2)=Nc2ccccc2N1 (stereo unspecified),-,-,42.8,-,92.9
COc1ccc(C2CC(=O)N(CC(=O)Nc3ccc(C(F)(F)F)cc3)c3ccccc3S2)cc1 (stereo unspecified),.,.,.,-,.
Cc1ccc(NC(=S)Nc2ccccn2)cc1C,?,?,64.7,-,85.1
COc1ccc(CCNc2oc(-c3ccc(C)cc3)nc2C#N)cc1OC,-,-,-,-,-
Cc1cccc(OCCn2c(=O)n(C)c3ccccc32)c1,.,?,67,-,115
COc1ccc(C2c3c(oc4ccc(Cl)cc4c3=O)C(=O)N2CCN2CCOCC2)cc1 (stereo unspecified),?,-,13.0,-,-
O=C(Nc1ccnn1C1CCN(Cc2ccccc2OC(F)F)CC1)c1cccc(F)c1,-,-,-,-,-
Cc1cccc2c(C(=O)N3CCN(c4ccccc4)CC3)cc(-c3ccncc3)nc12,8.3µM,?,-,?,-
COc1cccc(-c2cn3nc4c(nc3n2)CCCC4)c1,-,-,15.6,.,-
Cc1ccnc(SCC(=O)N2CCN(C(c3ccccc3)c3ccccc3)CC2)n1,.,15µM,-,-,-
CCOc1ccc(-n2c(Cc3ccccc3)nnc2SCc2nc(-c3ccccc3OC)no2)cc1,.,.,.,-,.
Cn1ncc(Br)c1C(=O)OCC(=O)Nc1nc(-c2ccccc2)cs1,-,-,19,-,31
CCOC(=O)N1CCN(S(=O)(=O)c2ccc(C(=O)N(CCN(C)C)c3nc4ccc(Cl)cc4s3)cc2)CC1,-,-,27,-,110
Cc1cc(C)c(S(=O)(=O)Nc2ccccc2-c2ccccc2)c(C)c1,?,-,-,-79,-
Cc1cccc(OCC(=O)Nc2cc(S(=O)(=O)N3CCOCC3)ccc2N2CCCC2)c1C,4.15µM,7.38µM,.,-,.
O=C(NC1(C(F)(F)F)C(=O)Nc2c1c(=O)[nH]c(=O)n2CCc1ccccc1)c1ccc(Cl)cc1 (stereo unspecified),.,.,.,-,.
COc1cc(-c2nnc(SCCOc3ccccc3)o2)cc(OC)c1OC,.,.,.,-,.
COc1cccc2c3c(c(C)nc12)CCN3c1ccccc1,?,?,-,-77.8,-
Cc1ccc2c(c1)c1c(c(=O)n(-c3ccccc3C)c(=O)n1CC(=O)NCC1CCCO1)n2C (stereo unspecified),?,9.28µM,-,-,-
Cc1ccc(-c2nc(-c3ccncc3)no2)cc1C,-,-,52,-,133
Cc1ccc(N=C2CCCCCN2C)c(C#N)c1,-,?,-,-,-
Cc1ccc(C)c(OCc2cc(C(=O)N(C)Cc3nccn3C)no2)c1,-,-,-,-,-
COc1cccc(NC(=O)C2CCN(S(=O)(=O)c3ccc4c(c3)N(C(C)=O)CCO4)CC2)c1,?,?,-,-,-
CCN(CC)c1ccc(/C=N/N=C(N)N)c(O)c1,?,?,-,?,-
SMILES,Pf growth 48h,Pf growth 96h,CHX counter,HCMV antiviral,Shiga inhibitor
COc1ccc(CC(=O)Nc2nnc(C(C)C)s2)cc1,-,-,19,-,-
Brc1ccc2[nH]c3c(c2c1)CCC3,-,-,-,-70,-
CCc1ccc(C2C(C#N)=C(N)N(N(C)C)C3=C2C(=O)CCC3)cc1 (stereo unspecified),-,-,-,-,-
Cc1ccc(C(=O)NC(=S)Nc2cccnc2Cl)cc1,-,-,46.7,-,90.8
CCOC(=O)CC(NC(=O)c1ccc(C)cc1)c1ccc(OC)cc1 (stereo unspecified),?,?,-,-,-
C=CCN1C(=O)NC(=O)/C(=C/c2cccn2C)C1=O,-,-,-,-,-
COc1ccc([C@@H]2[C@@H]3C(=O)N(C(C)(C)C)C(=O)[C@@H]3[C@]3(Cc4ccccc4)C(=O)N(c4ccc(C(F)(F)F)cc4)C(=O)N23)cc1,?,5.86µM,-,-,-
O=C(NCCC1=CCCCC1)c1ccc2c(c1)N(Cc1ccccc1)C(=O)CS2,.,5.9µM,-,-,-
